Assay results from the supplement of paper PMC4894684.
Structures can show the parent of a compound that is named as a salt. ± gives the standard deviation of the averaged measurements.

Test system: Toxoplasma gondii RH (in HFF)
Assay: parasite growth relative to the screen mean (all compounds = 100%); higher = less inhibition of parasite growth
Details: 5 µM; 72 h; oxygen 21 %
Outline: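 Parasite growth was reported relative to the screen mean. In that scale, the mean of all compounds equals 100%, and values are averaged over two screens. Compounds from 10 mM DMSO stocks were pin-transferred to 5 µM final onto confluent human foreskin fibroblasts in 96-well plates, infected within 2 h with RH β-Gal–GFP Toxoplasma (MOI 1:5) and grown 72 h at 21% O2, with parasite number read by a CPRG β-Gal assay against in-plate standard curves. Uninfected host-cell viability was checked with CellTiter-Blue.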

SMILES	parasite growth [%]
N[C@H](C(=O)O)[C@H](OCc1ccccc1)C(=O)O (racemic)	80.3 ± 61
COc1ccccc1N1CCN(CCN2C(=O)CC3(CCCC3)CC2=O)CC1 [BMY 7378 dihydrochloride]	81.06 ± 0.29
COc1cc2ncnc(Nc3ccc(Oc4ccccc4)cc3)c2cc1OC	110 ± 20
O=C(O)c1ccc2cc(-c3ccc(O)c(C45CC6CC(CC(C6)C4)C5)c3)ccc2c1	181 ± 36
CNCCC(Oc1ccccc1OC)c1ccccc1 (stereo not given) [Nisoxetine hydrochloride]	67 ± 20
COc1cc(C[C@H]2C(=O)OC[C@@H]2Cc2ccc(OC)c(OC)c2)ccc1O [Arctigenin]	125 ± 10
COC(=O)C1=C(C)NC(C)=C([N+](=O)[O-])[C@H]1c1ccccc1C(F)(F)F	153 ± 8.1
O=c1cc(N2CCOCC2)oc2c(-c3ccccc3)cccc12	129 ± 26
CC(C)NCC(O)COc1cccc2[nH]ccc12 (stereo not given) [Pindolol]	148 ± 24
Cn1ccc2cc3c(cc21)CCN3C(=O)Nc1cccnc1	121 ± 17
O=C(NCCCCN1CCN(c2cccc(Cl)c2Cl)CC1)c1ccc2c(c1)Cc1ccccc1-2	92.71 ± 0.75
Nc1nc(NCCc2ccc(O)cc2)nc2nc(-c3ccco3)nn12	11.2 ± 10
CCOC(=O)C1=C(C)NC(=S)NC1c1cccc(O)c1 (stereo not given) [Monastrol]	126 ± 29
CC(CCc1ccc(O)cc1)NCCc1ccc(O)c(O)c1 (stereo not given) [Dobutamine hydrochloride]	176 ± 7.3
CCN(c1ccccc1)c1cc(=NC)n(C)c(C)n1	59 ± 11
N=C(N)NC(=O)Cc1c(Cl)cccc1Cl [Guanfacine hydrochloride]	162 ± 45
C[N+]1(C)CCC(OC(=O)C(c2ccccc2)c2ccccc2)CC1	86.5 ± 39
O=C(CCCCCN1C(=O)c2cccc3cccc(c23)C1=O)NO [Scriptaid]	< 0
CNS(=O)(=O)Cc1ccc2[nH]cc(CCN(C)C)c2c1 [Sumatriptan succinate]	76.2 ± 11
N[C@@H](CS(=O)O)C(=O)O [L-Cysteinesulfinic acid]	61 ± 6.7

SMILES	parasite growth [%]
C/N=C(/NC#N)NCCSCc1csc(NC(=N)N)n1 [Tiotidine]	122 ± 30
O=c1c(O)c(-c2ccc(O)c(O)c2)oc2cc(O)cc(O)c12 [Quercetin]	180 ± 32
CC(C)(C(=O)O)c1ccc(C(O)CCCN2CCC(C(O)(c3ccccc3)c3ccccc3)CC2)cc1 (stereo not given) [Fexofenadine hydrochloride]	122 ± 26
O=C(O)C(=O)O.[NH-][C@@H]1CCCC[C@H]1[NH-].[Pt+2] [Oxaliplatin]	143 ± 2.5
COc1cc([C@@H]2c3cc4c(cc3[C@@H](O[C@@H]3O[C@@H]5CO[C@@H](C)O[C@H]5[C@H](O)[C@H]3O)[C@H]3COC(=O)[C@H]23)OCO4)cc(OC)c1O [Etoposide]	77.2 ± 18
COc1cc2ncn(-c3cc(OCc4ccccc4C(F)(F)F)c(C(N)=O)s3)c2cc1OC	93.1 ± 20
C=C1C(=O)O[C@@H]2/C=C(\C)CC/C=C(\C)CC[C@@H]12 [Costunolide]	30.7 ± 25
Cc1sc(N)c(C(=O)c2cccc(C(F)(F)F)c2)c1C	141 ± 7.3
C[C@H](NC(=O)c1sccc1OCc1ccc(Cl)cc1)c1ccccc1	38.7 ± 22
O=C(O)c1ccc(-c2ccc3cc(O)c(C45CC6CC(CC(C6)C4)C5)cc3c2)cc1	146 ± 18
O=c1c(-c2ccc(O)cc2)coc2cc(O)ccc12 [Daidzein]	77.8 ± 43
CSc1ccc2c(c1)C(N1CCN(C)CC1)Cc1ccccc1S2 (stereo not given) [Methiothepin maleate]	< 0
N=C(N)N/N=C/c1c(Cl)cccc1Cl [Guanabenz acetate]	99.52 ± 0.3
CCn1c(=O)n(C2=C(CO)CN(CC3CCCCCCC3)CC2)c2ccccc21	174 ± 19
N#C/C(=C\c1ccc(O)c(O)c1)C(=O)OCCc1cccs1	132 ± 15
Cc1c(C(=O)NN2CCOCC2)nn(-c2ccc(Cl)cc2Cl)c1-c1ccc(I)cc1	88.1 ± 20
N#CC(=C(/N)Sc1ccccc1N)/C(C#N)=C(/N)Sc1ccccc1N	197 ± 14
CCCN(C/C=C/I)C1CCc2cccc(O)c2C1 (stereo not given) [8-Hydroxy-PIPAT oxalate]	190 ± 23
O=Nc1ccc(O)c2ncccc12	< 0
Cc1nn(C)c2nc(NNC(=O)Nc3cc(Cl)nc(Cl)c3)cc(C(C)C)c12	97.4 ± 3

SMILES	parasite growth [%]
NS(=O)(=O)c1nn2cc(-c3ccccc3)nc2s1	108 ± 28
Nc1ncnc2c1nc(Br)n2[C@@H]1O[C@@H]2COP(=O)(O)O[C@H]2[C@H]1O [8-Bromo-cAMP, sodium salt]	125 ± 25
CC(C)NCC(O)COc1ccccc1-n1cccc1 (stereo not given) [Isamoltane hemifumarate]	97 ± 39
N=C(N)SCCc1c[nH]cn1 [Imetit dihydrobromide]	91.9 ± 21
CCN(CC)CCCCC1CCN(CC(=O)N2c3ccccc3C(=O)Nc3cccnc32)CC1	141 ± 17
CCCCCCCC/C=C\CCCCCCCC(=O)NCc1ccc(O)c(OC)c1 [Olvanil]	155 ± 38
Fc1ccc(-c2nc3n(c2-c2ccncc2)CCS3)cc1	< 0
CN(C)C(=O)n1nnnc1Cc1ccc(-c2ccccc2)cc1	84.9 ± 38
CCC(=O)O[C@]1(C(=O)SCF)[C@H](C)C[C@H]2[C@@H]3C[C@H](F)C4=CC(=O)C=C[C@]4(C)[C@@]3(F)[C@@H](O)C[C@@]21C [Fluticasone propionate]	59.2 ± 34
C=C[C@@]1(C)CC(=O)[C@]2(O)[C@@]3(C)[C@@H](O)CCC(C)(C)[C@@H]3[C@H](O)[C@H](OC(C)=O)[C@@]2(C)O1 [Forskolin]	116 ± 2.3
O=C(O)C1=CCCN(CCON=C(c2ccccc2)c2ccccc2)C1	159 ± 9.8
CN1C(=O)C(Cc2c[nH]c3ccccc23)NC1=S (stereo not given) [Necrostatin-1]	186 ± 6.6
COc1cc(/C=C(\C#N)C(N)=O)cc(CSc2nc3ccccc3s2)c1O	128 ± 3.3
COc1ccc(CN2C(=O)C(=O)c3cc(OC(F)(F)F)ccc32)cc1	68.6 ± 14
O=C1c2ccccc2CCC1CNCCc1ccc(O)cc1 (stereo not given) [HEAT hydrochloride]	68.1 ± 13
COc1cc2c(cc1OC)-c1c/c(=N\c3c(C)cc(C)cc3C)n(C)c(=O)n1CC2 [Trequinsin hydrochloride]	124 ± 37
CC(O)(C(=O)Nc1ccc(S(=O)(=O)c2ccccc2)cc1)C(F)(F)F (stereo not given)	59.3 ± 19
C/C(=N\NC(=O)C1C(=O)NCC1c1ccccc1)c1cccc(Br)c1 (stereo not given)	147 ± 29
Cc1ccc(/C(=C\CN2CCCC2)c2ccccn2)cc1 [trans-Triprolidine hydrochloride]	96.7 ± 39
Cn1cnnc1Sc1c([N+](=O)[O-])ncn1C	131 ± 11
